Source: PubChem BioAssay
RBX1-CUL1 inh – inhibitors of human ROC1-CUL1 ubiquitin ligase activity. in vitro K48 di-Ub FRET, acceptor:donor ratio, 45 min. 140,000 tested, 0.6% active. P62877+Q13616. inhibition, % at 10 µM; in the data active = inhibition above about 25%
Of the large screens only hits and unclear results are named; the others gave an inactive call. The sample as a whole holds a higher share of hits than the screen did.

Cc1ccc2[nH]c3c(c2c1)CCCC3NC(C)Cc1ccccc1 (stereo not drawn)	none
COc1ccc(C=C2C(=O)NC(=S)NC2=O)cc1OC(=O)c1ccccc1	none
CC1=CC(=O)C(CCCC2=CC(=O)C(Br)=CC2=O)=CC1=O	none
CN(C)CCCSC(c1ccccc1)c1ccccc1	none
COc1ncc(CN2CCC3(CCCN(CC4CCC4)C3)C2)cn1 (stereo not drawn)	none
Cc1c(Cl)cccc1N1C(=O)/C(=C/c2cc(C)n(-c3ccc(C(=O)O)cc3)c2C)C(=O)NC1=S	RBX1-CUL1 inh 34.6
O=C(Cc1cccs1)N1CCN(Cc2ccc(F)cc2)CC1	none
CCOC(=O)C1=C(C)OC(=N)C(C(=O)OCC)C12C(=O)N(CC(=O)OC)c1ccccc12 (stereo not drawn)	none
O=C1NC(=O)C(Br)(Br)C(=O)N1Cc1ccccc1	RBX1-CUL1 inh 75.5
N#CCCS(=O)(=O)C1c2ccccc2-c2ccccc21	none
COc1cccc(OCC#CCN2CCOCC2)c1	none
COc1cc(C(c2c(C)[nH]n(-c3ccccc3)c2=O)c2c(C)[nH]n(-c3ccccc3)c2=O)cc(OC)c1OC	RBX1-CUL1 inh 62.2
O=C1CC(c2ccc(F)cc2)CN1 (stereo not drawn)	none
CCOc1ccc(C2=C(C=C3C(=O)NC(=O)NC3=O)C(c3ccccc3C)c3ccccc3O2)cc1 (stereo not drawn)	none
CC(C)c1c[n+]2ccc(OC(=O)N(C)C)cc2n1C	none
O=C1NC(=S)NC(=O)C1=Cc1ccc(O)c(O)c1	none
COc1ccc(N2C(=O)/C(=C/c3cccn3-c3cccc(C(=O)O)c3)C(=O)NC2=S)c(OC)c1	RBX1-CUL1 inh 62.6
CC1=CC(=C2C(=O)NC(=O)NC2=O)C=C(C)N1c1ccc(C(=O)O)cc1	none
CCCN1CCN(C(=O)COc2ccc(Cl)c(C)c2)CC1	none
O=C1OC(Cc2ccccn2)C(=O)C1C1=NCCN1 (stereo not drawn)	none
N=C1C(Cl)C(=O)NC(=O)N1Cc1ccccc1 (stereo not drawn)	none
O=C1NC(=S)N(c2ccccc2)C(=O)/C1=C\c1ccc(OCc2ccccc2)c(C(=O)O)c1	none
CS(=O)(=O)OC1CN2CCC1CC2 (stereo not drawn)	none
COC(=O)CN1C(=O)C2(C3=C(CC(C)(C)CC3=O)OC(=N)C2C(=O)OC)c2ccccc21 (stereo not drawn)	none
CC(C)(C)N1C(=O)NC(=O)/C(=C/c2c(Cl)cccc2Cl)C1=O	RBX1-CUL1 inh 25.6
